Experimental data from PubChem BioAssay (NCATS).
Inconclusive results are not listed. Unmarked numbers belong to inactive results. Active and inactive are the calls of the source. The call rests on the fitted dose curve; in most records, active means well fitted inhibition curve with a large enough effect; inconclusive means small, poorly fitted or top-dose-only effect; inactive means flat fitted curve, though single readings scatter.

Test system: NIH3T3
Experiment: Cytotoxic Profiling of Annotated Libraries Using Quantitative High-Throughput Screening (AID 1296008); further: nearly all actives have a fitted effect of over 60% in size
Details: Five cell lines viability, CellTiter-Glo ATP luminescence, 48-72 h; max response: stronger effect = lower value
Outline: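 Compounds were pin-transferred onto cells and incubated 48 or 72 hr at 37 degree Celsius, 95% humidity. CellTiter-Glo was added, plates sat 10 min at room temperature, then ATP-coupled luminescence was imaged as the viability read-out.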
On the % scale 0 is the no-effect control and ±100 the full control effect; potency means the concentration at half of the fitted maximal effect.

Compound	max response [%]	outcome	Potency
COc1ccc(S(=O)(=O)Nc2cc(Cl)cc(Cl)c2OC)cc1N1CCNCC1	-3.81		
CC(=O)O[C@H]1[C@@]2(O)C[C@H](C)[C@H](OC(=O)c3ccccc3)[C@@H]2[C@@H](OC(=O)CO)[C@]2(OC(C)=O)C[C@H]3C(=O)C(C)(C)C[C@@H]3[C@@]1(C)[C@H]2OC(C)=O	1.84		
COc1ccc2cc(-c3cc(-c4cc(Cl)cc(Cl)c4)nn3C(C)c3ccc(C(=O)NCCC(=O)O)cc3)ccc2c1 (stereo unspecified)		inactive	
CCCCC1CCC(c2nc(-c3ccncc3)no2)CC1 (stereo unspecified)	-3.82		
CC(C)CCCCC(=O)N[C@@H](CO)C(=O)N[C@@H](CC(C)C)C(=O)[C@@]1(CO)CO1	-2.24		
COc1ccc(NC(=O)c2ccc(-c3ccc(C(=N)N)cc3C)cc2)cc1N1CCN(C)CC1	2.92		
CC(C)(Cc1nc(-c2ccc(O)cn2)no1)C(=O)NC1=C(C(=O)O)CCCC1	-20.8		
CCCN(CCc1ccsc1)C1CCc2c(O)cccc2C1 (stereo unspecified)		inactive	
CCn1c(=O)n([C@H]2CCCN(c3nccc(-c4cc5ccccc5o4)n3)C2)c2ccccc21		inactive	
CC(=O)OC1CC(C)(C(=O)O)CC2C3=CC(=O)C4C5(C)CCC(OC6OC(C(=O)O)C(O)C(O)C6OC6OC(C(=O)O)C(O)C(O)C6O)C(C)(C)C5CCC4(C)C3(C)CCC12C (stereo unspecified)	1.8		
COC1=CC(=O)C=C(C)C12Oc1c(Cl)c(OC)cc(OC)c1C2=O (stereo unspecified)	-3.2		
O=C(Nc1ccn(Cc2ccc(O)cc2C(F)(F)F)n1)c1c(F)cccc1F		inactive	
Cc1cccc(N2CCN(C(=O)c3cc(S(=O)(=O)N(C)C)ccc3N3CCCC3)CC2)c1C	-5.43		
COC(=O)c1ccnc(-c2cc(C(=O)Nc3ccc(C4(N)CC4)cc3)ccn2)c1	-5.19		
COc1ccc(CCO[C@@H]2O[C@H](CO[C@H]3OC[C@](O)(CO)[C@H]3O)[C@@H](OC(=O)/C=C/c3ccc(O)c(O)c3)[C@H](O[C@@H]3O[C@@H](C)[C@H](O)[C@@H](O)[C@H]3O)[C@H]2O)cc1OC	-1.58		
CC(C)(C)c1ccc(C(=O)Nc2cn3cc(-n4ccnc4)ccc3n2)cc1	-1.43		
C[C@@H](NC(=O)C(=O)c1c[nH]c2ccc([N+](=O)[O-])cc12)c1ccccc1	3.7		
COc1ccc(NC(=O)c2ccc(-c3ccc(-c4nnc(C)o4)cc3C)cc2)cc1N1CCN(C)CC1	-14.5		

Compound	max response [%]	outcome	Potency
C=C1C(=O)OC2CC(C)C(CCC(C)O)=CCC12 (stereo unspecified)	-1.15		
CC(C)Nc1nc(Nc2ccccc2)nc(-c2ccccc2)n1	-18.6		
O=C(NCCCNc1nc(Nc2cccc(CN3CCOCC3)c2)ncc1C1CC1)C1CCC1			4.61 µM (active)
Cc1cc2c(N3CCCC3)nc(N3CCCC3)nc2n1C	-2.11		
Cc1cc(OCCCS(C)(=O)=O)cc(C)c1-c1cccc(COc2ccc(C3=CC(=O)NS3=O)cc2)c1 (stereo unspecified)	-0.311		
O=C(c1cc(Cc2n[nH]c(=O)c3ccccc23)ccc1F)N1CCCNCC1	0.0332		
CCNC1(C(N)=O)CCN(c2ncnc3c2nc(-c2ccccc2Cl)n3-c2ccc(Cl)cc2)CC1	-1.7		
CCCOc1ccc(S(=O)(=O)N2CCN(CCO)CC2)cc1-c1nc2c(CCC)cn(CC)c2c(=O)[nH]1	4.33		
CN1CCN(C2=Nc3ccccc3Nc3ccc(OS(=O)(=O)C(F)(F)F)cc32)CC1		inactive	
CCOc1ccc(CCNC(=O)c2cc3sc(Cl)cc3n2C)cc1OCC		inactive	
NS(=O)(=O)c1ccc(NC(=O)Nc2ccc(F)cc2)cc1	2.88		
O=C(Nc1cccnc1)c1cc(-c2ccnc(F)c2)ccc1OCc1ccccc1	4.92		
Cc1cc(C)c(-n2cc(C)c3c(Cl)nc(C)nc32)c(C)c1	-6		
Cc1cc(C)c(S(=O)(=O)n2cc(C)cc2C)c(C)c1		inactive	
O=C(c1ccc(OC(F)F)c(C#Cc2ccccn2)c1)N1Cc2cccnc2C1	3.1		
CC1=C(C(=O)Nc2cc(Cl)ccc2Cl)C(c2ccco2)C2=C(CCCC2=O)N1 (stereo unspecified)	-25.9		
COc1ccc2c(NC(=O)Nc3cccc(C(F)(F)F)n3)ccnc2c1	-6.75		
CC[C@H](C)/C=C(C)/C=C/C1=CC2=CC(=O)[C@]3(C)OC(=O)[C@@H](C(C)=O)[C@@H]3C2=CO1	-1.49		
